Where a name gives a salt, the structure may show the parent alone.

In the assay the test system is FLX1 + dox-induced PRKAR1A G325D. Description: difference in log2 fold change of viability vs plate median (dox-induced PRKAR1A G325D minus uninduced); higher = compound less effective when PKA is inhibited. The settings on record: concentration: not stated (2 or 5 uM); 5 days. Here is the method:
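For each plate a log2 fold change vs the plate median was derived, and the values without dox were subtracted from those with dox, averaged over three biological replicates.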
`C=CC(=O)Nc1cccc(Nc2nc(Nc3ccc(Oc4ccnc(C(=O)NC)c4)cc3)ncc2F)c1`: the “difference in log2 fold change of viability” value (“difference in log2 fold change” for short) is -0.452.
Take `O=C(Nc1cc(C(F)(F)F)cc(C(F)(F)F)c1)c1cc(Cl)ccc1O`: the “difference in log2 fold change” value is -0.138.
Then `O=C(Nc1c[nH]nc1-c1nc2ccc(CN3CCOCC3)cc2[nH]1)NC1CC1`, with 0.115; and `C=CC(=O)Nc1cccc(Oc2nc(Nc3ccc(N4CCN(C)CC4)cc3OC)ncc2Cl)c1`, with -1.14.
In the case of `Cc1csc(-c2nnc(Nc3ccc(Oc4ncccc4-c4ccnc(N)n4)cc3)c3ccccc23)c1`, the “difference in log2 fold change” value amounted to 0.188.
As for `S=C(NCc1ccc2c(c1)OCO2)N1CCN(c2ncnc3c2oc2ccccc23)CC1` [Amuvatinib (MP-470)], the “difference in log2 fold change” value amounted to 0.22.
On to `COc1ccc(COc2cc3oc(=O)c4cc(C(C)O)ccc4c3cc2OC)cc1` (centres undefined) [Palomid 529 (P529)], for which the “difference in log2 fold change” value is -0.0394.
As to `CN(C)C/C=C/C(=O)Nc1cc2c(Nc3ccc(F)c(Cl)c3)ncnc2cc1O[C@H]1CCOC1` [Afatinib (BIBW2992)], the “difference in log2 fold change” value is -1.66.
For `Cc1ccc(C(=O)Nc2cccc(C(F)(F)F)c2)cc1Nc1nc(-c2cccnc2)nc2c1cnn2C`, the “difference in log2 fold change” value turned out to be 0.868.
In the case of `C[C@@H](Oc1cc(-n2cnc3ccc(CN4CCN(C)CC4)cc32)sc1C(N)=O)c1ccccc1C(F)(F)F` it was -0.2; in that of `CC[C@@H]1C(=O)N(C)c2cnc(Nc3ccc(C(=O)N[C@H]4CC[C@H](N5CCN(CC6CC6)CC5)CC4)cc3OC)nc2N1C(C)C` [Volasertib (BI 6727)], -0.0557.
`Cc1cc(C(=O)NOCCO)c(Nc2ccc(I)cc2F)n(C)c1=O`: the “difference in log2 fold change” value was -0.818.
As for `C=CC(=O)Nc1cccc(Sc2nc(Nc3ccc(N4CCN(C)CC4)cc3)ncc2Cl)c1`, the “difference in log2 fold change” value amounted to 0.0442.
For the compound `O=S(=O)(c1cccc2cnccc12)N1CCCNCC1` [Fasudil (HA-1077) HCl], the “difference in log2 fold change” value is -0.15.
As to `Cc1nc(NC(=O)N2CCC[C@H]2C(N)=O)sc1-c1ccnc(C(C)(C)C(F)(F)F)c1` [Alpelisib (BYL719)], the “difference in log2 fold change” value came out at 0.385.
Consider `Cn1cnc(N)c2ncnc1-2` [3-Methyladenine (3-MA)], for which the “difference in log2 fold change” value came to 0.548.
Regarding `O=S(=O)(NCCNC/C=C/c1ccc(Br)cc1)c1cccc2cnccc12`, the “difference in log2 fold change” value is -0.243.
As for `OCCn1cc(-c2cnc3nnn(Cc4ccc5ncccc5c4)c3n2)cn1`, the “difference in log2 fold change” value was -0.172.
On to `CCCCCCCCc1ccc(CCC(N)(CO)CO)cc1` [Fingolimod (FTY720) HCl], for which the “difference in log2 fold change” value is 0.301.
In the case of `CN1CCN(c2ccc3nc(-c4c(N)c5c(F)cccc5[nH]c4=O)[nH]c3c2)CC1` [Dovitinib (TKI-258) Dilactic Acid] it was -0.364; in that of `CC(C)NC[C@@H](C(=O)N1CCN(c2ncnc3c2[C@H](C)C[C@H]3O)CC1)c1ccc(Cl)cc1` [Ipatasertib (GDC-0068)], 0.54; in that of `Cc1nc(N)sc1-c1ccnc(Nc2ccc(N3CCOCC3)cc2)n1`, 0.455.
In the case of `COc1cc2ncnc(Nc3ccc(O)c(Br)c3)c2cc1OC` it was -0.279; in that of `CNC(=O)c1ccccc1Sc1ccc2c(/C=C/c3ccccn3)n[nH]c2c1` [Axitinib], -0.125; in that of `COc1ncc(-c2ccc3nccc(-c4ccnnc4)c3c2)cc1NS(=O)(=O)c1ccc(F)cc1F`, 0.179.
On to `CN1CCN(C2CCN(C(=O)Nc3cc(Oc4ccc(NC(=O)C5(C(=O)Nc6ccc(F)cc6)CC5)c(F)c4)ccn3)CC2)CC1` [Golvatinib (E7050)], for which the “difference in log2 fold change” value is 0.0894.
Turning to `c1cncc(CN2CCC(n3ncc4c(N5CCOCC5)nc(-c5ccc6[nH]ccc6c5)nc43)CC2)c1`, the “difference in log2 fold change” value is -1.08.
`COCC(=O)NC/C=C/c1ccc2ncnc(Nc3ccc(Oc4ccc(C)nc4)c(C)c3)c2c1`: the “difference in log2 fold change” value was 0.0049.
In the case of `Cc1ccc(Nc2nccc(N(C)c3ccc4c(C)n(C)nc4c3)n2)cc1S(N)(=O)=O` it was -0.0987.
As to `C[S+]([O-])c1ccc(-c2nc(-c3ccc(F)cc3)c(-c3ccncc3)[nH]2)cc1` (centres undefined), the “difference in log2 fold change” value was -0.00802.
As for `C[C@H](NC(=O)/C(C#N)=C/c1cccc(Br)n1)c1ccccc1`, the “difference in log2 fold change” value was -0.381.
Then `Cc1ccccc1CN1C2=NCCN2C(=O)C2=C1CCN(Cc1ccccc1)C2` [TIC10 Analogue], with -0.0375; and `C#Cc1cccc(Nc2ncnc3cc(OCCOC)c(OCCO)cc23)c1`, with -0.763.
Turning to `CCn1c2ccccc2c2cc(Nc3ccnc(NCCCN4CCOCC4)n3)ccc21`, the “difference in log2 fold change” value amounted to 0.808.
As for `CN(C)Cc1cccc(N=C(c2ccccc2)c2c(O)[nH]c3cc(C(=O)N(C)C)ccc23)c1`, the “difference in log2 fold change” value is 0.0526.
Regarding `Cc1cc(C)c(/C=C2\C(=O)Nc3ccccc32)[nH]1` [Semaxanib (SU5416)], the “difference in log2 fold change” value is 0.256.
Turning to `Cc1cc(O)c2c(c1)C(=O)c1cccc(O)c1C2=O` [Chrysophanic Acid], the “difference in log2 fold change” value was determined as 0.0332.
In the case of `N#Cc1c(NC(=O)c2cccc3ccccc23)sc2c1CCCC2` [JNK Inhibitor IX] it was 0.317; in that of `CN(C)Cc1cccc(N/C(=C2\C(=O)Nc3cc(C(N)=O)ccc32)c2ccccc2)c1`, -0.409.

The record behind these values is the supplement of paper PMC9925115.
